Shn3 inh set2: reduction of Shn3 3'UTR firefly luciferase signal, primary screen, Schnurri-3 inhibitor project, cell-based, Clone20 osteoblasts, set 2; Clone20 osteoblast Shn3 3'UTR firefly luciferase, 24 h; inhibition, % at 12.5 µM; 360,000 compounds, 0.52% hits; AID 588674, 2011;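 active means mean inhibition of at least 75% with every replicate also reaching 75%; inconclusive means mean inhibition at least 75% but some replicate below; inactive means mean inhibition below 75%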
TWEAK-Fn14 inh: inhibitors of TWEAK-Fn14 signaling, primary screen, luciferase reporter cells, uHTS. TWEAK-stimulated Fn14 reporter cells, luciferase luminescence, 8 h. inhibition, % at 10 µM. 360,000 compounds, 2% hits; in the data active means inhibition above about 50%
EBV LMP1 NFkB: EBV LMP1-driven NF-kappaB luciferase reporter inhibitors, primary screen, cell-based, luminescence, single point; inhibition, % at 12.5 µM; 350,000 compounds, 0.69% hits; LMP1-induced NF-kappaB luciferase reporter cells; in the data active means inhibition above about 41%; inconclusive means no clear call, values can overlap the other calls
HIF-2a inh: HIF-2a reporter inhibitors, primary screen, luminescence, 786-0 RCC cells | 786-0 RCC cells HIF-2a reporter, luciferase luminescence, overnight | 360,000 compounds, 0.72% hits | inhibition, % at 18.8 µM | AID 624352, 2012;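 active means inhibition of the luminescence signal of 40% or more relative to plate controls, in a single-dose primary screen at 18.75 µM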
TROY signal inh: inhibitors of TROY-driven NF-kB signaling, primary screen, Q293 LMP1-TROYcd cells, NF-kB luciferase, uHTS; Q293 LMP1-TROYcd NF-kB luciferase reporter, 4 h; inhibition, % at 10 µM; 360,000 compounds, 0.98% hits; AID 1347056, 2019;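 active means compounds whose plate-normalised and pattern-corrected inhibition of the luciferase reporter signal at the single screening dose is 50% or more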
TRPM1 prom inh: inhibitors of MITF-dependent TRPM1 promoter reporter, primary screen, cell-based, SK-MEL-5, single point, luciferase; SK-MEL-5 TRPM1 promoter luciferase, 24 h; inhibition, % at 12.5 µM; 330,000 compounds, 0.83% hits; AID 488899, 2010;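 active means mean inhibition across replicates of 60% or more, whatever share of single replicates reaches that level; inconclusive means some that reach 60%, reason not given; inactive means mean inhibition across replicates below 60%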
Each line names hits and unclear results; the compound was inactive in the other large screens. This is a sample that favours compounds with a hit; in the whole collection about 3.4% have one here.

O=C(Nc1ccc2c(c1)OCCO2)C(c1cc2ccccc2o1)N1CCC(Cc2ccccc2)CC1 (stereo not drawn)	TWEAK-Fn14 inh 89.5, TROY signal inh 85.1 (no result: EBV LMP1 NFkB, TRPM1 prom inh)
COc1ccc(C(=O)Nc2ccc(C(=O)Nc3cccnc3)cc2)cc1	none
COc1ccc(NS(=O)(=O)c2ccc3oc(SC(C)C(N)=O)nc3c2)cc1 (stereo not drawn)	none
Oc1ccc(C[C@@H](CN2CCC[C@@H]2CN2C(=S)NC[C@@H]2Cc2ccccc2)N2C[C@H](Cc3ccccc3)N(CCc3ccccc3)C2=S)cc1	none (no result: EBV LMP1 NFkB, TRPM1 prom inh)
C#CCNC(=O)C[C@@H]1C[C@@]2(C(=O)OCC)CCCC=C2N(Cc2ccc(Cl)cc2Cl)C1=O	none (no result: Shn3 inh set2, EBV LMP1 NFkB, TRPM1 prom inh)
COCc1ccc(C(=O)NC2CC(C)(C)Cc3c2cnn3-c2ccc(OC)cc2)o1 (stereo not drawn)	none
Cc1cc(C(=O)COC(=O)c2ccco2)c(C)n1Cc1ccco1	TWEAK-Fn14 inh 93.4, TROY signal inh 84.4
O=C(CCN1C(=O)c2ccccc2S1(=O)=O)Nc1ccc2c(c1)OCCO2	none
CCCCC(=O)NC(c1cccs1)c1cc(Cl)c2cccnc2c1O (stereo not drawn)	none
O=C(NCCCN1CCCC1=O)c1ccc(S(=O)(=O)Nc2cccc(C(F)(F)F)c2)cc1	none
COc1ccccc1N1CCN(C(=O)c2ccc3noc(-c4ccccc4)c3c2)CC1	none (no result: TRPM1 prom inh)
Cc1cccc(Nc2nc(-c3ccc4c(c3)OCCO4)cs2)c1	TWEAK-Fn14 inh 70, TROY signal inh 66
CCn1c(CNC(=O)c2ccccc2F)nnc1SCC(=O)Nc1nncs1	none
CC(C)Cn1c(SC(C)C(=O)NCC2CCCO2)nc2ccc(Cl)cc2c1=O (stereo not drawn)	none
CCc1ccc(N2CC(C(=O)OCC(=O)NC3CC3)CC2=O)cc1 (stereo not drawn)	none
COc1cc(/C=N/NC(=O)c2nc(-c3ccccc3)n(-c3ccccc3)n2)ccc1O	none
CCOc1cc(N(CC)CC)ccc1/C=C(/C#N)c1nc2ccccc2[nH]1	TWEAK-Fn14 inh 69, TROY signal inh 60
COc1ccc(C2c3ccc4ccccc4c3Oc3ncn(Cc4ccco4)c(=N)c32)cc1OC (stereo not drawn)	none
COc1cc2c(=O)n(CC3CCCO3)c(=O)n(CC(=O)Nc3cccc(Cl)c3)c2cc1OC (stereo not drawn)	EBV LMP1 NFkB 85
O=S(=O)(c1ccc(Cl)cc1)N1CCN(Cc2ccc(O)c3ncccc23)CC1	Shn3 inh set2 87.7, TRPM1 prom inh 64.0
O=C(NCc1ccccc1Cl)[C@H]1CCCN1C(=O)[C@H]1CCCN1C(=O)c1cccs1	none (no result: Shn3 inh set2, EBV LMP1 NFkB, TRPM1 prom inh)
O=C1C(Cl)=C(NS(=O)(=O)c2ccc([N+](=O)[O-])cc2)C(=O)c2ccccc21	TRPM1 prom inh inconclusive
COC[C@H]1CCCN1c1ccc2c(c1)O[C@@H](COCc1ccccc1)CN([C@H](C)c1ccccc1)S2(=O)=O	none (no result: Shn3 inh set2, EBV LMP1 NFkB, TRPM1 prom inh)
O=C(Nc1ccc(-c2nc3cc(NC(=O)c4cccs4)ccc3o2)cc1)c1cccs1	TRPM1 prom inh 73.4
CCOC(=O)c1ccc(Nc2cc(C)nc(-c3ccccc3)n2)cc1	TROY signal inh 70.7
CC1CCCC(NC(=O)COC(=O)c2cc(=O)[nH]c3ccccc23)C1C (stereo not drawn)	none
CCOc1ccc(NC(=S)Nc2cccc3cnccc23)cc1	none
COC(=O)CC1CC2(C(=O)OC)c3[nH]c4ccccc4c3CCN2C1=O (stereo not drawn)	none (no result: EBV LMP1 NFkB, TRPM1 prom inh)
COc1cc2nc(SCc3ccc(F)cc3)n(Cc3cccs3)c(=N)c2cc1OC	none
CN(CC(=O)N/N=C/c1ccc(F)cc1)S(=O)(=O)c1ccccc1	none (no result: TRPM1 prom inh)
Cc1cccc(NC(=O)CSc2nc(C)c(CC(=O)c3ccc(Br)cc3)c(C)c2C#N)c1C	TRPM1 prom inh 76.1
O=C(N/N=C/c1ccc([N+](=O)[O-])o1)c1ccc(O)cc1	TRPM1 prom inh 87
Cc1cc2ncc(-c3cccs3)nc2cc1C	TWEAK-Fn14 inh 71
O=C(Nc1nc(-c2ccc(Oc3ccccc3)cc2)cs1)C1=COCCO1	TWEAK-Fn14 inh 62
CCC(C)c1ccccc1NC(=O)COC(=O)c1ccc2[nH]c3c(c2c1)CCCC3 (stereo not drawn)	TWEAK-Fn14 inh 98, TROY signal inh 56
CCOC1=C2[C@H](c3ccccc3)N(S(=O)(=O)c3ccccc3)C[C@H]2n2c(=O)n(-c3ccccc3)c(=O)n2C1	none (no result: EBV LMP1 NFkB, TRPM1 prom inh)
COC(=O)[C@@]1(C)[C@H]2C(=O)N(C)C(=O)[C@H]2[C@H]2CN(C)C(=NC3CCCCC3)N21	none
COc1cc(NC(=O)CCl)ccc(=O)c1	none (no result: TRPM1 prom inh)
Cc1noc(C)c1CSCC(=O)Nc1nc(-c2ccc(F)c(F)c2)cs1	TWEAK-Fn14 inh 76.8, TROY signal inh 71.6
CN(C(=O)c1cccc(NC(=O)Cc2ccc(NC(=O)C3CCCN(S(=O)(=O)c4cccc([N+](=O)[O-])c4)C3)cc2)c1)C1CCCC1 (stereo not drawn)	none
CC(C)C[C@H](CO)Nc1nc(Nc2cccc(Cl)c2)c2ncn(C(C)C)c2n1	TWEAK-Fn14 inh 78.7 (no result: TRPM1 prom inh)
CC(=O)Oc1ccc(/C=C/c2nc3ccccc3c(=O)o2)cc1	TWEAK-Fn14 inh 79, TROY signal inh 50
COc1cc(OC)cc(C(=O)Oc2c(CN3CCOCC3)cc(Cl)c3cccnc23)c1	none
CN(C)c1nc(N(C)C)c2cnn(C)c2n1	none
CC(=O)NC(c1ccccc1)c1cc(Cl)c2cccnc2c1O (stereo not drawn)	none
Cc1snc(S(=O)(=O)/C(C#N)=N/Nc2ccc(C(F)(F)F)cc2)c1C#N	TROY signal inh 52
CCOC(=O)c1c(-c2ccccc2)csc1NC(=O)CSc1nc(N)cc(N)n1	TWEAK-Fn14 inh 86
NC(=O)[C@H]1CC2(CC(c3cccc(NC(=O)COc4ccc(Cl)cc4)c3)=NO2)CN1C(=O)Cc1ccc([N+](=O)[O-])cc1 (stereo partly drawn)	TWEAK-Fn14 inh 65
CC(C)C[C@H]1CN=C(N(C)C)N1CC(C)C	none
COc1ccc2cc(C(N)=O)c(=Nc3ccccc3)oc2c1	TWEAK-Fn14 inh 72.3
CCCc1ccc(C(=O)NNc2cc(Cl)ccc2Cl)cc1	Shn3 inh set2 90
CC1Cc2ccccc2N1C(=O)CSc1nncs1 (stereo not drawn)	none
C[C@@H]1CN([C@@H](C)CO)C(=O)CCCn2nncc2CO[C@H]1CN(C)C(=O)NC1CCCCC1	none (no result: TRPM1 prom inh)
COc1ccccc1CNc1nc(NCc2ccccc2SC)c2sccc2n1	Shn3 inh set2 inconclusive, TWEAK-Fn14 inh 90.5, TROY signal inh 54.9 (no result: EBV LMP1 NFkB, TRPM1 prom inh)
O=C(CSc1ccc(-c2ccccn2)nn1)Nc1cccc(F)c1	none

Source: PubChem BioAssay (several laboratories)
